Each structure is given as a SMILES string. “And” between values parts separate entries of the source, which are not always exact repeats. Equal entries are not always repeated. Inconclusive results are not listed. A structure can be active in one record and inactive in another. The source made the active and inactive calls. How the source made its calls: active means hit-call score of the fitted dose curve at least 0.9, where 1 is the maximum; inconclusive means response in the unintended direction; inactive means score below 0.9.

As usually defined, the AC50 is the concentration giving half of the maximal activity seen.

Sequence of Retinoic acid receptor RXR-alpha (Homo sapiens) (P19793 whole entry, looked up, the tested form may be a part): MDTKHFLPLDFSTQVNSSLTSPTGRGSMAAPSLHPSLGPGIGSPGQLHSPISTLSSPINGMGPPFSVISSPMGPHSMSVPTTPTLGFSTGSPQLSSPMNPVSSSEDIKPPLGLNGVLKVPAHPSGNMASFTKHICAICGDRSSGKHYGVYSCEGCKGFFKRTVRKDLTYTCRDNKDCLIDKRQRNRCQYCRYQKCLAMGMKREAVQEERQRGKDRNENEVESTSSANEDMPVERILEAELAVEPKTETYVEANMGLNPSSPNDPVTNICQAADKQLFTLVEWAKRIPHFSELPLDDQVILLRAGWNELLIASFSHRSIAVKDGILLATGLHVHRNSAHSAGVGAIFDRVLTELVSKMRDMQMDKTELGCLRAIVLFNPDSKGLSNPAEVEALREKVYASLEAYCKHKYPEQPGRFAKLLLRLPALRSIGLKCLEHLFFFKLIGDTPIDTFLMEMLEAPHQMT

The experiment deals with Retinoic acid receptor RXR-alpha (Homo sapiens) (UniProt P19793). In words: OT_NURR1_NURR1RXRa_0480: Odyssey Thera (OT) 8-hour HEK293T Protein Complementation Assay for Nurr1/retinoid X receptor (RXR) (AID 2283385). Here is the method:
OT_NURR1_NURR1RXRa_0480 is a cell-based assay that uses HEK293T, a human kidney cell line, with measurements taken at 8 hours after chemical dosing in a 384-well plate.OT_NURR1_NURR1RXRa_0480 is one of one assay component(s) measured or calculated from the OT_NURR1_NURR1RXRa_0480 assay. It is designed to make measurements of protein fragment complementation, a form of binding reporter, as detected with fluorescence intensity signals by Protein-fragment Complementation technology.Data from the assay component OT_NURR1_NURR1RXRa_0480 was analyzed into 1 assay endpoint. This assay endpoint, OT_NURR1_NURR1RXRa_0480, was analyzed in the positive analysis fitting direction relative to DMSO as the negative control and baseline of activity. Using a type of binding reporter, measures of receptor for gain-of-signal activity can be used to understand the binding at the pathway-level as they relate to the gene RXRA. Furthermore, this assay endpoint can be referred to as a primary readout, because the performed assay has only produced 1 assay endpoint. To generalize the intended target to other relatable targets, this assay endpoint is annotated to the nuclear receptor intended target family, where the subfamily is non-steroidal.
Protein-fragment complementation assay, or PCA, is a method for the identification and quantification of protein-protein interactions. In the PCA, the proteins of interest ("bait" and "prey") are each covalently linked to fragments of a third protein (e.g. DHFR, which acts as a "reporter"). Interaction between the bait and the prey proteins brings the fragments of the reporter protein in close proximity to allow them to form a functional reporter protein whose activity can be measured.
For `O=C(O)CC(O)C(=O)O` (stereo not given), the molecule was called inactive. For the molecule `CCOC(=O)COc1ccc2c(c1)CC(NCC(O)c1cccc(Cl)c1)CC2` (stereo not given), the AC50 was 154 nM (active) and 591 nM (active). Regarding `CCCCCCc1ccc(O)cc1O`, the outcome was inactive.

For `NC(=O)NO`, the call was inactive. Still for that read-out and setting: to `CC(C)=CCCC(C)=CC=O` belongs “inactive”.

Consider `O=C(OC[C@H]1O[C@@H](OC(=O)c2cc(O)c(O)c(OC(=O)c3cc(O)c(O)c(O)c3)c2)[C@H](OC(=O)c2cc(O)c(O)c(OC(=O)c3cc(O)c(O)c(O)c3)c2)[C@@H](OC(=O)c2cc(O)c(O)c(OC(=O)c3cc(O)c(O)c(O)c3)c2)[C@@H]1OC(=O)c1cc(O)c(O)c(OC(=O)c2cc(O)c(O)c(O)c2)c1)c1cc(O)c(O)c(OC(=O)c2cc(O)c(O)c(O)c2)c1`, for which the AC50 is 20.5 µM (active) and the molecule was classed as inactive. The corresponding values for `CNS(=O)(=O)c1cc(C(=O)N2CCC(CCN3C4CCC3CC(n3c(C)nc5ccccc53)C4)(c3cccc(F)c3)CC2)c(Cl)cc1F` (stereo not given) are 14.3 µM (active) and “inactive”. The corresponding values for `CC(C)c1cccc(C(C)C)c1N1C(=O)c2ccc(O)cc2C1=O` are 35.4 µM (active) and “inactive”.

As to `C1N2CN3CN1CN(C2)C3`, the result was inactive. Same read-out and setting: to `O=C(O)CCN(C1(C(=O)NO)CCCC1)S(=O)(=O)c1ccc(Oc2ccc(F)cc2)cc1` belongs “inactive”. For the molecule `O=P(OC(CCl)CCl)(OC(CCl)CCl)OC(CCl)CCl`, the molecule was called inactive.

`C[C@](N)(Cc1ccc(O)c(O)c1)C(=O)O`: the molecule was classed as inactive. In the case of `Nc1nc2ncc(CNc3ccc(C(=O)N[C@@H](CCC(=O)O)C(=O)O)cc3)nc2c(=O)[nH]1`, the molecule was classed as inactive. On the same count and under the same terms, to `O=C(O)c1cc(N=Nc2ccc(S(=O)(=O)Nc3ccccn3)cc2)ccc1O` belongs “inactive”; to `C1=CCCC=CCCC=CCC1`, “inactive”.

Turning to `CCCN(C1CCN(C(=O)C2CCNCC2)CC1)[C@@H]1CCc2ccc(OC)cc2C1`, the AC50 is 87.3 µM (active). For `CC1(C)C(=O)N(Br)C(=O)N1Br`, the result was inactive.

With `CC(C)(O)c1coc(S(=O)(=O)NC(=O)Nc2c3c(cc4c2CCC4)CCC3)c1`, the call was inactive. On the same count and under the same terms, to `Cc1ccc(S(=O)(=O)O)cc1C` belongs “inactive”. As for `O=C(NS(=O)(=O)/C=C/c1ccccc1)c1ccc(F)cc1Cl`, the AC50 was 27.4 µM (active).

Take `CC(O)CN(CCN(CC(C)O)CC(C)O)CC(C)O` (stereo not given): the molecule was called inactive.

Take `CNCc1ccc(NC(=O)c2c[nH]c3c2C(=O)CCC3)cc1`: the molecule was classed as inactive. As for `CCNc1ccccc1`, the molecule was called inactive. On to `Cc1ccc(C)c(O)c1`, for which the outcome was inactive. Take `COC(=O)c1c(Cl)c(Cl)c(C(=O)OC)c(Cl)c1Cl`: the AC50 was 68.6 µM (active) and the call was inactive. As for `CCOCCOCCOCCO`, the molecule was called inactive.

Take `CCn1nc(Cc2ccccc2)cc1C1CCN(C[C@H]2C[C@H](N(C)[C@@H](C(=O)O)C(C)C)C[C@@H]2c2cccc(F)c2)CC1`: the call was inactive. Take `Fc1ccccc1[C@@H](F)COC1CCC(Nc2ncnc3[nH]ncc23)CC1` (stereo not given in full): the result was inactive.

Regarding `CCOCCO`, the call was inactive. Same read-out and setting: to `CC[C@H]1CC[C@H](NCc2cc3c(cc2OC)[C@H]2C[C@H]2C(=O)N3C)[C@H](c2ccccc2)N1` belongs “inactive”.

For the molecule `C=CCCCCCCCCC(=O)O`, the call was inactive.

As to `CN(C)c1ccc(Cc2ccc(N(C)C)cc2)cc1`, the AC50 is 35.1 µM (active) and the molecule was called inactive.

For the molecule `CN(C)c1ccc(N=NS(=O)(=O)O)cc1`, the outcome was inactive. For `O=C(O)c1cccc(N(Cc2cccnc2)c2ccc(OC(F)F)c(OC(F)F)c2)c1`, the AC50 was 29.4 µM (active). Regarding `COc1ccc(-n2nc(C(F)F)cc2-c2ccc(S(C)=O)cc2)cc1` (stereo not given), the molecule was classed as inactive.

The values are drawn from PubChem BioAssay (EPA / NIEHS).
